Results: the supplement of paper PMC7695840

Experiments:
[1] = system: Staphylococcus aureus MW2 delta-mecA (mecA-); assay: normalized GFP fluorescence (growth of mecA- strain) (fraction of control range); higher = more growth of mecA- strain; settings: compound concentration: 150 uM; cefoxitin: subinhibitory; fluorescent label: GFP
Method in brief: (§1)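 Fluorescence from DsRed (540/590) and GFP (485/520) was recorded after 20 h of static growth at 37 °C and 90% humidity. The wells held a 1:1 mix of pre-induced S. aureus MW2 cells, gene-bearing with DsRed and gene-deleted with GFP, in LB with a daily-set subinhibitory antibiotic dose, dispensed at 5 µL/well onto 150 μM compound (1.5% DMSO) in 1536-well plates, single replicate. Each channel was scaled per plate between single-strain control medians, excluding plates with high untreated ratios and rows with DsRed/GFP >10.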

[2] = system: Staphylococcus aureus MW2 (mecA+); assay: normalized DsRed fluorescence (growth of mecA+ strain) (fraction of control range); higher = more growth of mecA+ strain; settings: compound concentration: 150 uM; cefoxitin: subinhibitory; fluorescent label: DsRed
Method in brief: as §1

| SMILES | normalized GFP fluorescence [1] | normalized DsRed fluorescence [2] |
| --- | --- | --- |
| Cc1cc(/C=C/c2ccc3cc(N(C)C)ccc3[n+]2C)c(C)n1-c1ccccc1 | -0.0128 | – |
| CCCCC(CC)COC(=O)C=Cc1ccc(OC)cc1 (stereo unspecified) | 0.289 | 0.473 |
| O=C(NCCO[N+](=O)[O-])c1cccnc1 [Nicorandil (Ikorel)] | 0.624 | 0.986 |
| C=CCCCCCCCCC(=O)O | 0.13 | – |
| Fc1ccc(C(c2ccc(F)cc2)N2CCN(C/C=C/c3ccccc3)CC2)cc1 | 0.0954 | – |
| CO[C@@]1(NC(=O)Cc2cccs2)C(=O)N2C(C(=O)O)=C(COC(N)=O)CS[C@@H]21 | 0.00393 | – |
| C[C@@H](O)[C@H]1C(=O)N2C(C(=O)O)=C(SCCNC=N)C[C@H]12 | -0.0325 | – |
| COc1nc(N)nc2c1ncn2[C@@H]1O[C@H](CO)[C@@H](O)[C@@H]1O [Nelarabine (Arranon)] | 0.298 | 0.855 |
| CC[C@H]1OC(=O)[C@H](C)[C@@H](O[C@H]2C[C@@](C)(OC)[C@@H](O)[C@H](C)O2)[C@H](C)[C@@H](O[C@@H]2O[C@H](C)C[C@H](N(C)C)[C@H]2O)[C@](C)(OC)C[C@@H](C)C(=O)[C@H](C)[C@@H](O)[C@]1(C)O [Clarithromycin (Biaxin, Klacid)] | 0.181 | 0.788 |
| Nc1nc(CC(=O)Nc2ccc(CCNC[C@H](O)c3ccccc3)cc2)cs1 [Mirabegron (YM178)] | 0.336 | 1.03 |
| COc1cccc2c1C(=O)c1c(O)c3c(c(O)c1C2=O)C[C@@](O)(C(=O)CO)C[C@@H]3O[C@H]1C[C@H](N)[C@@H](O)[C@H](C)O1 | -0.00778 | – |
| CO/N=C(\C(=O)N[C@@H]1C(=O)N2C(C(=O)OC(C)OC(C)=O)=C(COC(N)=O)CS[C@H]12)c1ccco1 (stereo partly specified) | 0.0118 | – |
| COC(=O)[C@H](c1ccccc1Cl)N1CCc2sccc2C1 | 0.0333 | – |
| Cc1c(OCC(F)(F)F)ccnc1C[S@@+]([O-])c1nc2ccccc2[nH]1 | 0.348 | 0.452 |
| Nc1ccn([C@@H]2O[C@H](CO)[C@@H](O)[C@@H]2O)c(=O)n1 | 0.00362 | – |
